Measurements as given in the supplement of paper PMC7411054.

How the values were obtained:
Settings in all cases: treatment time: 24 h
A549-ACTB-RAB5A [1] = assay: phenotypically active (imaging signature differs from DMSO and reproducible) at any of 0.3-9 uM (binary (1 = active, 0 = inactive)); higher = active
Outline: (§1)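 After 24 h at 0.3, 1, 3 or 9 µM, with four wells per treatment, fifteen gene-edited A549, HepG2 and WPMY1 reporter lines carrying BFP, GFP and RFP/FusionRed were imaged live. Each well's live-cell features were expressed relative to solvent control wells. Deviation required ≥3 of 4 wells past the 95th percentile of control Euclidean distances, and reproducibility a median replicate Pearson correlation over the 95th percentile of non-replicates. Phenotypic activity rested on both.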

A549-CANX-COX4 = assay: as above
Outline: as §1

A549-GM130-SQSTM1 = assay: as above
Outline: as §1

A549-TP53BP1-CLTA [2] = assay: as above
Outline: as §1

A549-TUBA1B-RELA = assay: as above
Outline: as §1

HepG2-ACTB-RAB5A = assay: as above
Outline: as §1

HepG2-CANX-COX4 = assay: as above
Outline: as §1

HepG2-GM130-SQSTM1 = assay: as above
Outline: as §1

HepG2-TP53BP1-CLTA [3] = assay: as above
Outline: as §1

HepG2-TUBA1B-RELA = assay: as above
Outline: as §1

WPMY1-ACTB-RAB5A = assay: as above
Outline: as §1

WPMY1-CANX-COX4 = assay: as above
Outline: as §1

WPMY1-GM130-SQSTM1 [4] = assay: as above
Outline: as §1

WPMY1-TP53BP1-CLTA [5] = assay: as above
Outline: as §1

WPMY1-TUBA1B-RELA = assay: as above
Outline: as §1

A549-ACTB-RAB5A [6] = assay: lowest phenotypically active concentration; higher = less potent
Outline: as §1

A549-TP53BP1-CLTA [7] = assay: as above
Outline: as §1

HepG2-TP53BP1-CLTA [8] = assay: as above
Outline: as §1

WPMY1-GM130-SQSTM1 [9] = assay: as above
Outline: as §1

WPMY1-TP53BP1-CLTA [10] = assay: as above
Outline: as §1

Structure (SMILES) | phenotypically active (A549-ACTB-RAB5A [1]) | phenotypically active (A549-CANX-COX4) | phenotypically active (A549-GM130-SQSTM1) | phenotypically active (A549-TP53BP1-CLTA [2]) | phenotypically active (A549-TUBA1B-RELA) | phenotypically active (HepG2-ACTB-RAB5A) | phenotypically active (HepG2-CANX-COX4) | phenotypically active (HepG2-GM130-SQSTM1) | phenotypically active (HepG2-TP53BP1-CLTA [3]) | phenotypically active (HepG2-TUBA1B-RELA) | phenotypically active (WPMY1-ACTB-RAB5A) | phenotypically active (WPMY1-CANX-COX4) | phenotypically active (WPMY1-GM130-SQSTM1 [4]) | phenotypically active (WPMY1-TP53BP1-CLTA [5]) | phenotypically active (WPMY1-TUBA1B-RELA) | lowest phenotypically active concentration (A549-ACTB-RAB5A [6]) [µM] | lowest phenotypically active concentration (A549-TP53BP1-CLTA [7]) [µM] | lowest phenotypically active concentration (HepG2-TP53BP1-CLTA [8]) [µM] | lowest phenotypically active concentration (WPMY1-GM130-SQSTM1 [9]) [µM] | lowest phenotypically active concentration (WPMY1-TP53BP1-CLTA [10]) [µM]
COc1ccc2c(c1)[C@]13CCCC[C@@H]1[C@H](C2)N(C)CC3 [dextromethorphan] | 0 (inactive) | 0 (inactive) | 0 (inactive) | 0 (inactive) | 0 (inactive) | 0 (inactive) | 0 (inactive) | 0 (inactive) | 0 (inactive) | 0 (inactive) | 0 (inactive) | 0 (inactive) | 0 (inactive) | 0 (inactive) | 0 (inactive) |  |  |  |  | 
CCCCCOc1ccc(C(=O)c2cccc3ccccc23)c2ccccc12 | 0 (inactive) | 0 (inactive) | 0 (inactive) | 0 (inactive) | 0 (inactive) | 0 (inactive) | 0 (inactive) | 0 (inactive) | 0 (inactive) | 0 (inactive) | 0 (inactive) | 0 (inactive) | 0 (inactive) | 0 (inactive) | 0 (inactive) |  |  |  |  | 
Cc1ccc(C[N+](C)(C)C)o1 [5-Methylfurmethiodide] | 0 (inactive) | 0 (inactive) | 0 (inactive) | 0 (inactive) | 0 (inactive) | 0 (inactive) | 0 (inactive) | 0 (inactive) | 0 (inactive) | 0 (inactive) | 0 (inactive) | 0 (inactive) | 0 (inactive) | 0 (inactive) | 0 (inactive) |  |  |  |  | 
COc1cc2c3cc1Oc1cc(ccc1O)C[C@@H]1c4c(cc(OC)c(O)c4Oc4cccc(c4)C[C@@H]3N(C)CC2)CC[N+]1(C)C [Tubocurarine chloride pentahydrate (+)] | 0 (inactive) | 0 (inactive) | 0 (inactive) | 0 (inactive) | 0 (inactive) | 0 (inactive) | 0 (inactive) | 0 (inactive) | 0 (inactive) | 0 (inactive) | 0 (inactive) | 0 (inactive) | 0 (inactive) | 0 (inactive) | 0 (inactive) |  |  |  |  | 
CCCC(C)C1(CC)C(=O)N=C(S)NC1=O (stereo not given) [thiopental] | 0 (inactive) | 0 (inactive) | 0 (inactive) | 0 (inactive) | 0 (inactive) | 0 (inactive) | 0 (inactive) | 0 (inactive) | 0 (inactive) | 0 (inactive) | 0 (inactive) | 0 (inactive) | 0 (inactive) | 0 (inactive) | 0 (inactive) |  |  |  |  | 
O=P1(NCCCl)OCCCN1CCCl (stereo not given) [ifosfamide] | 0 (inactive) | 0 (inactive) | 0 (inactive) | 0 (inactive) | 0 (inactive) | 0 (inactive) | 0 (inactive) | 0 (inactive) | 0 (inactive) | 0 (inactive) | 0 (inactive) | 0 (inactive) | 0 (inactive) | 0 (inactive) | 0 (inactive) |  |  |  |  | 
C[C@@H](N)[C@@H](O)c1ccccc1 [phenylpropanolamine] | 0 (inactive) | 0 (inactive) | 0 (inactive) | 0 (inactive) | 0 (inactive) | 0 (inactive) | 0 (inactive) | 0 (inactive) | 0 (inactive) | 0 (inactive) | 0 (inactive) | 0 (inactive) | 0 (inactive) | 0 (inactive) | 0 (inactive) |  |  |  |  | 
C=C1[C@@H](O)C2C=CC[C@H](C)C(=O)[C@](C)(O)C=C[C@@H](OC(C)=O)[C@]23C(=O)N[C@H](Cc2ccccc2)[C@@H]3[C@@H]1C (stereo not given in full) [Cytochalasin D] | 1 (active) | 1 (active) | 1 (active) | 1 (active) | 1 (active) | 1 (active) | 1 (active) | 1 (active) | 1 (active) | 1 (active) | 1 (active) | 1 (active) | 1 (active) | 1 (active) | 1 (active) | ≤ 0.3 | ≤ 0.3 | ≤ 0.3 | ≤ 0.3 | ≤ 0.3
C=C1[C@H]2C[C@@]3([C@@H]1O)[C@@H](C[C@@H]2O)[C@]12[C@@H]4C[C@H]3[C@H]1N(CC)C[C@]4(C)CC[C@@H]2O [Napelline] | 0 (inactive) | 0 (inactive) | 0 (inactive) | 0 (inactive) | 0 (inactive) | 0 (inactive) | 0 (inactive) | 0 (inactive) | 0 (inactive) | 0 (inactive) | 0 (inactive) | 0 (inactive) | 0 (inactive) | 0 (inactive) | 0 (inactive) |  |  |  |  | 
C[C@@H]1O[C@@H](O[C@H]2C[C@@H](O)[C@]3(CO)[C@H]4[C@H](O)C[C@]5(C)[C@@H](C6=CC(=O)OC6)CC[C@]5(O)[C@@H]4CC[C@]3(O)C2)[C@H](O)[C@H](O)[C@H]1O [Strophantine octahydrate] | 1 (active) | 1 (active) | 1 (active) | 1 (active) | 1 (active) | 1 (active) | 1 (active) | 1 (active) | 1 (active) | 1 (active) | 1 (active) | 1 (active) | 1 (active) | 1 (active) | 1 (active) | 1 | ≤ 0.3 | ≤ 0.3 | ≤ 0.3 | ≤ 0.3
COc1ccc(C[C@H]2NC[C@H](O)[C@H]2OC(C)=O)cc1 [Anisomycin] | 1 (active) | 1 (active) | 1 (active) | 1 (active) | 1 (active) | 1 (active) | 1 (active) | 1 (active) | 1 (active) | 1 (active) | 1 (active) | 1 (active) | 1 (active) | 1 (active) | 1 (active) | ≤ 0.3 | ≤ 0.3 | ≤ 0.3 | ≤ 0.3 | ≤ 0.3
